Out of some 5,500 compounds screened, about 2,000 (36%) were called active. Roughly 18% stayed inconclusive and do not appear here. Cut-off read from the data, not from the text of the source: active = normalized growth mostly below about 0.91 (no sharp cut-off); inconclusive = no clear call, values can overlap the other calls; inactive = mostly above about 0.92. The list shows a part of the results.
Assay: chemical genetic growth profiling, strain panel (AID 1159580);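 note: tested at 20 µM; growth read once vehicle control cultures reached saturation at 30 °C; 1 = growth at the plate median or of vehicle wells; lower values mean less growth of the strain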
Details: growth OD

Measured: normalized growth

CC(=O)N[C@@H](Cc1c[nH]c2ccccc12)C(N)=O
inactive: S. cerevisiae deletion strains, locus YJR075W, strain HOC1, stronger effect = lower value 0.959 | S. cerevisiae deletion strains, locus YKL009W, strain mrt4, stronger effect = lower value 1.01 | S. cerevisiae deletion strains, locus YKL068W, stronger effect = lower value 0.988 | S. cerevisiae deletion strains, locus YKL085W, strain MDH1 (second series), stronger effect = lower value 1.01 | S. cerevisiae deletion strains, locus YKL085W, strain MDH1, stronger effect = lower value 1.01 | S. cerevisiae deletion strains, locus YKL160W, strain elf1, stronger effect = lower value 1.02 | S. cerevisiae deletion strains, locus YKL190W, strain CNB1, stronger effect = lower value 0.979 | S. cerevisiae deletion strains, locus YKR001C, strain vps1, stronger effect = lower value 1.01 | S. cerevisiae deletion strains, locus YKR026C, strain gcn3, stronger effect = lower value 1.03 | S. cerevisiae deletion strains, locus YKR091W, strain srl3, stronger effect = lower value 1.01 | S. cerevisiae deletion strains, locus YLL001W, strain dnm1, stronger effect = lower value 1.03 | S. cerevisiae deletion strains, locus YLL026W, stronger effect = lower value 1.02 | S. cerevisiae deletion strains, locus YLL041C, strain sdh2, stronger effect = lower value 1.02 | S. cerevisiae deletion strains, locus YLR027C, strain aat2, stronger effect = lower value 1.03 | S. cerevisiae deletion strains, locus YLR039C, strain RIC1, stronger effect = lower value 0.972 | S. cerevisiae deletion strains, locus YLR058C, strain SHM2, stronger effect = lower value 0.993 | S. cerevisiae deletion strains, locus YLR102C, strain apc9, stronger effect = lower value 0.999 | S. cerevisiae deletion strains, locus YLR113W, strain HOG1, stronger effect = lower value 1.01 | S. cerevisiae deletion strains, locus YLR221C, strain rsa3, stronger effect = lower value 0.996 | S. cerevisiae deletion strains, locus YLR258W, strain gsy2, stronger effect = lower value 1.02 | S. cerevisiae deletion strains, locus YLR262C, strain YPT6 (second series), stronger effect = lower value 1.02 | S. cerevisiae deletion strains, locus YLR262C, strain YPT6, stronger effect = lower value 0.938 | S. cerevisiae deletion strains, locus YLR268W, strain sec22, stronger effect = lower value 0.96 | S. cerevisiae deletion strains, locus YLR320W, strain mms22, stronger effect = lower value 1.01 | S. cerevisiae deletion strains, locus YLR330W, strain CHS5, stronger effect = lower value 0.996 | S. cerevisiae deletion strains, locus YLR342W, strain FKS1 (second series), stronger effect = lower value 1.07 | S. cerevisiae deletion strains, locus YLR342W, strain FKS1, stronger effect = lower value 1.05 | S. cerevisiae deletion strains, locus YLR357W, strain rsc2, stronger effect = lower value 1.04 | S. cerevisiae deletion strains, locus YLR370C, strain arc18, stronger effect = lower value 1.02 | S. cerevisiae deletion strains, locus YLR371W, strain rom2, stronger effect = lower value 1.01 | S. cerevisiae deletion strains, locus YLR384C, strain iki3, stronger effect = lower value 1.03 | S. cerevisiae deletion strains, locus YLR418C, strain cdc73, stronger effect = lower value 0.984 | S. cerevisiae deletion strains, locus YML016C, strain PPZ1, stronger effect = lower value 0.995 | S. cerevisiae deletion strains, locus YML032C, strain rad52, stronger effect = lower value 1 | S. cerevisiae deletion strains, locus YML120C, strain ndi1, stronger effect = lower value 1.03 | S. cerevisiae deletion strains, locus YML124C, strain tub3, stronger effect = lower value 1.01 | S. cerevisiae deletion strains, locus YMR058W, strain fet3, stronger effect = lower value 0.997 | S. cerevisiae deletion strains, locus YMR078C, strain ctf18, stronger effect = lower value 1 | S. cerevisiae deletion strains, locus YMR125W, strain sto1, stronger effect = lower value 1.1 | S. cerevisiae deletion strains, locus YMR129W, stronger effect = lower value 1.02 | S. cerevisiae deletion strains, locus YMR205C, strain PFK2, stronger effect = lower value 1.02 | S. cerevisiae deletion strains, locus YMR223W, strain ubp8, stronger effect = lower value 1.01 | S. cerevisiae deletion strains, locus YMR231W, strain pep5, stronger effect = lower value 1.02 | S. cerevisiae deletion strains, locus YMR263W, strain SAP30, stronger effect = lower value 0.955 | S. cerevisiae deletion strains, locus YMR307W, strain GAS1, stronger effect = lower value 1.08 | S. cerevisiae deletion strains, locus YNL067W, strain RPL9B, stronger effect = lower value 0.966 | S. cerevisiae deletion strains, locus YNL071W, strain lat1, stronger effect = lower value 1.01 | S. cerevisiae deletion strains, locus YNL128W, strain TEP1, stronger effect = lower value 0.94 | S. cerevisiae deletion strains, locus YNL153C, strain GIM3, stronger effect = lower value 0.97 | S. cerevisiae deletion strains, locus YNL183C, strain NPR1, stronger effect = lower value 0.914 | S. cerevisiae deletion strains, locus YNL209W, strain ssb2, stronger effect = lower value 1.01 | S. cerevisiae deletion strains, locus YNL233W, strain BNI4, stronger effect = lower value 0.993 | S. cerevisiae deletion strains, locus YNL248C, strain rpa49, stronger effect = lower value 0.992 | S. cerevisiae deletion strains, locus YNL250W, strain rad50, stronger effect = lower value 0.989 | S. cerevisiae deletion strains, locus YNL271C, strain bni1, stronger effect = lower value 0.996 | S. cerevisiae deletion strains, locus YNL298W, strain CLA4, stronger effect = lower value 0.994 | S. cerevisiae deletion strains, locus YNL307C, strain MCK1, stronger effect = lower value 1.02 | S. cerevisiae deletion strains, locus YNL322C, strain KRE1 (second series), stronger effect = lower value 1.03 | S. cerevisiae deletion strains, locus YNL322C, strain KRE1, stronger effect = lower value 0.978 | S. cerevisiae deletion strains, locus YNR049C, strain mso1, stronger effect = lower value 1.02 | S. cerevisiae deletion strains, locus YNR052C, strain pop2, stronger effect = lower value 1.01 | S. cerevisiae deletion strains, locus YOL006C, strain TOP1, stronger effect = lower value 0.943 | S. cerevisiae deletion strains, locus YOL012C, strain htz1 0.796 | S. cerevisiae deletion strains, locus YOL147C, strain pex11, stronger effect = lower value 1 | S. cerevisiae deletion strains, locus YOR001W, strain rrp6, stronger effect = lower value 1.04 | S. cerevisiae deletion strains, locus YOR061W, strain CKA2, stronger effect = lower value 0.969 | S. cerevisiae deletion strains, locus YOR069W, strain VPS5, stronger effect = lower value 1 | S. cerevisiae deletion strains, locus YOR070C, strain gyp1, stronger effect = lower value 1.01 | S. cerevisiae deletion strains, locus YOR080W, strain dia2, stronger effect = lower value 1.03 | S. cerevisiae deletion strains, locus YOR083W, strain WHI5, stronger effect = lower value 1.03 | S. cerevisiae deletion strains, locus YOR106W, strain vam3, stronger effect = lower value 1.01 | S. cerevisiae deletion strains, locus YOR136W, strain idh2, stronger effect = lower value 1.01 | S. cerevisiae deletion strains, locus YOR144C, strain elg1, stronger effect = lower value 0.995 | S. cerevisiae deletion strains, locus YOR184W, strain ser1, stronger effect = lower value 1.02 | S. cerevisiae deletion strains, locus YOR231W, strain MKK1, stronger effect = lower value 1.01 | S. cerevisiae deletion strains, locus YOR265W, strain rbl2, stronger effect = lower value 1.03 | S. cerevisiae deletion strains, locus YOR270C, strain vph1, stronger effect = lower value 1 | S. cerevisiae deletion strains, locus YOR290C, strain snf2, stronger effect = lower value 1.01 | S. cerevisiae deletion strains, locus YOR316C, strain cot1, stronger effect = lower value 1 | S. cerevisiae deletion strains, locus YPL051W, strain arl3, stronger effect = lower value 1.02 | S. cerevisiae deletion strains, locus YPL055C, strain LGE1, stronger effect = lower value 0.932 | S. cerevisiae deletion strains, locus YPL078C, strain atp4, stronger effect = lower value 1.02 | S. cerevisiae deletion strains, locus YPL106C, strain sse1, stronger effect = lower value 1.04 | S. cerevisiae deletion strains, locus YPL240C, strain hsp82, stronger effect = lower value 1.02 | S. cerevisiae deletion strains, locus YPL241C, strain CIN2, stronger effect = lower value 0.989 | S. cerevisiae deletion strains, locus YPL256C, strain CLN2, stronger effect = lower value 0.999 | S. cerevisiae deletion strains, locus YPR119W, strain clb2, stronger effect = lower value 1 | S. cerevisiae deletion strains, locus YPR141C, strain kar3, stronger effect = lower value 0.981 | S. cerevisiae deletion strains, locus YPR163C, strain tif3, stronger effect = lower value 1.01 | S. cerevisiae deletion strains, locus YPR167C, strain met16, stronger effect = lower value 0.991 | S. cerevisiae deletion strains, strain wtn01, stronger effect = lower value 1 | S. cerevisiae strains, strain wild type, stronger effect = lower value 0.995

Reference: PubChem BioAssay AID1159580 (chemical genetic matrix, 2015)
